The source of these data is PubChem BioAssay.

Unmarked numbers belong to inactive results. The source made the active and inactive calls.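 Rule for the calls: active = growth inhibition above 50% at the single 2 µM test dose, taken to imply half-maximal potency below 2 µM; inactive = the rest.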

A short description of this experiment: antimalarial activity against Dd2 strain (AID 2302).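 Note: 0% = DMSO untreated growth and 100% = chloroquine plus artemisinin killed control.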 The settings on record: P. falciparum Dd2 in RBCs, LDH growth readout, 72 h; at 2 µM; hits give high values.
With `CC1(C)N=C(N)N=C(N)N1OCCc1ccc(N)cc1`, the growth inhibition is 95% (active). To `Cc1ccc(C(C(=O)Nc2ccc(N3CCNCC3)c(Cl)c2)c2ccccc2)cc1` (stereo not given) belongs 93% (active). To `Cc1ccc2[nH]c3ccccc3c(=O)c2c1` belongs 74% (active). To `COc1ccc2nccc(N3CCCN(CCNCc4ccc5c(n4)NC(=O)CS5)CC3)c2n1` belongs 10%. Take `O[C@@H](c1cccc2ccccc12)[C@@H]1CN(CCc2ccccc2)CC[C@@]1(O)c1ccccc1`: the growth inhibition was 101% (active).

As for `CC(C)(C)c1cc(NC(=O)c2ccc(Cl)c([N+](=O)[O-])c2)cc(C(C)(C)C)c1`, the growth inhibition is 7%. To `Cc1cc(N[C@@H](Cc2ccccc2)C(=O)NCCOc2ccccc2)nc(NCCc2ccccc2)n1` belongs 68% (active); to `N#Cc1ccc(N2CCN(Cc3ccc(-c4ccc(-c5nc6ccc(F)cc6[nH]5)s4)cc3)CC2)nc1`, 78% (active). In the case of `COc1ccc2nccc(NC(=O)C3(O)CCC(NCc4ccc5c(c4)NCCS5)CC3)c2n1` (stereo not given) it was 64% (active). Take `Cc1cccc(-n2nc(C)c3c2NC(=O)CC3C(=O)c2ccc(Cl)s2)c1` (stereo not given): the growth inhibition was 85% (active). Consider `COc1ccc(C=NNc2cc(C)nc3c(C)cccc23)c2ccccc12`, for which the growth inhibition was 98% (active). In the case of `NC(=NCCCCC1CCCCC1)c1cccc(C(N)=NCCCCC2CCCCC2)n1` it was 19%; in that of `CC(C)c1ccc(CN2CCC(CNC(=O)c3cc(-c4cccc(Cl)c4)cs3)C2)cc1` (stereo not given), 43%. As to `OC1CCN(c2cc(-c3ccccn3)nc(-c3ccccn3)n2)CC1`, the growth inhibition was 97% (active).

For `Cc1cc(N[C@@H](Cc2ccccc2)C(=O)Nc2ccccc2)nc(NCCc2ccccc2)n1`, the growth inhibition was 87% (active). Regarding `CN1CCCC1CCNCc1cccc(-c2cnc(N(C)C3CCCCC3)nc2)c1` (stereo not given), the growth inhibition was 95% (active). For the compound `c1ccc(CN2CCCN(c3ccc4c(c3)CCN(Cc3ccc(-c5ncc[nH]5)cc3)CC4)CC2)cc1`, the growth inhibition was 73% (active). In the case of `N#Cc1ccc(-c2ccc(C(=O)NCCCCN3CCC(c4ccc5c(c4OCC(N)=O)CCCC5)CC3)cc2)cc1`, the growth inhibition is 23%. On to `CC(C)CNCc1cccc(-c2cccc(CN(CCCN3CCN(C)CC3)C(=O)Nc3ccccc3)c2)c1`, for which the growth inhibition is 76% (active). To `O=C(NCCCCN1CCC(c2ccc3c(c2OCc2ccncc2)CCCC3)CC1)c1ccc(-c2ccc(C(F)(F)F)cc2)cc1` belongs 92% (active); to `O=C(C=Cc1ccc(Br)cc1)N1CCC(CCN2CCC(c3c[nH]c4ccccc34)CC2)CC1`, 24%; to `CC(=O)c1c(Cc2ccccc2Cl)c[nH]c1C`, 53% (active). In the case of `CN(C)CCOc1cc(NC(=O)Nc2ccc(-c3ccccc3)cc2Cl)ccc1I` it was 93% (active); in that of `CCOc1ccccc1CCNCC1CCN(CC2CCCCC2)CC1`, 59% (active).

Turning to `c1ccc2c(c1)CN(CC1CC1)CC1(CCN(Cc3c[nH]c4cnccc34)CC1)O2`, the growth inhibition was 14%. In the case of `O=C(Nc1ccccc1C(F)(F)F)Nc1nn(Cc2c(F)cccc2Cl)cc1Br` it was 86% (active); in that of `CN1CCN(c2ccnc3ccc(NC(=O)Nc4cccc5c(-c6ccncc6)cccc45)cc23)CC1`, 100% (active). As to `O=C(COc1cccc([N+](=O)[O-])c1)Nc1ccc(-c2nc3ccccc3[nH]2)cc1`, the growth inhibition is 5%. For `Cc1cccc2[nH]c(-c3ccc(-c4cccc(NC(=O)c5cnn6cccnc56)c4)cc3)nc12`, the growth inhibition was 29%. In the case of `O=C(C=Cc1ccc(F)cc1)N1CCN(S(=O)(=O)c2ccc(Cl)cc2)CC1` it was 93% (active); in that of `CCN(CC)c1ccc(C(=O)Cn2ccc(=N)cc2)cc1`, 64% (active); in that of `COc1ccc2nc(C)cc(Nc3ccc(Oc4ccc5ccccc5c4Cl)c(Cl)c3)c2c1`, 98% (active). In the case of `COc1cccc(NC(=O)Nc2ccc(Nc3nc(C)cc(N(C)C)n3)cc2)c1` it was 100% (active); in that of `CC(C)Cc1nc(N2CCOCC2)c2nnn(Cc3ccccc3)c2n1`, 76% (active); in that of `O=C([C@@H]1CCCCN1c1ccc([N+](=O)[O-])c2ccccc12)N1CCN(c2ncccn2)CC1`, 5%.

For `CN1CCC(N2CCN(c3ccc4c(=O)nc(CCc5cccc(F)c5F)n(CC(=O)N(C)Cc5ccc(-c6ccc(C(F)(F)F)cc6)cc5)c4n3)CC2)CC1`, the growth inhibition is 99% (active).

As to `O=C(/C=C/c1ccc(Cl)c(Cl)c1)NCCCCCN1CCCC(C(=O)Nc2ccc(Cl)cc2)C1` (stereo not given), the growth inhibition was -3%. To `COCCN1CCC(NCC(C)(C)c2nc(-c3ccc(Cl)c(O)c3)c(-c3ccncc3)[nH]2)CC1` belongs 47%.

Take `CC(Nc1ncc(-c2ccsc2)c(-c2nccs2)n1)c1ccc2c(c1)OCCO2` (stereo not given): the growth inhibition was 66% (active).

In the case of `CC1CC(NCCCNc2cc(=O)c3ccccc3[nH]2)c2c1cc(Cl)c(Cl)c2Cl` (stereo not given), the growth inhibition was 70% (active).
